This is an account of results in PubChem BioAssay (Tox21).

The nature of assay [1]: qHTS RealTime-Glo MT Cell Viability Assay in HEK293 cells - 0 hour (AID 1224880). Further: top concentration of the series differs between compounds; nearly all actives have a fitted effect of over 45% in size. Summed up:
(§1)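 600 HEK293 cells per well, dispensed already mixed with RealTime-Glo MT reagents. Compound dosing came 5 h later. The same wells were read for luminescence at 0, 8, 16, 24, 32 and 40 h of exposure at 37 C.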
A general note: In qHTS, concentration-response curves come from the screen itself.

Assay [2] can be described thus: A CellTox Green Cytotoxicity Assay to monitor cytotoxicity in HEK293 cells - 32 hour (AID 1224881). Further: nearly all actives have a fitted effect of over 40% in size. Put shortly: (§2)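 Dead-cell fluorescence measured kinetically: asymmetric cyanine dye, HEK293, 600 cells/well, 5 h settle, 23 nL cpd/DMSO, 37 C, reads 0–40 h every 8 h.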
The nature of assay [3]: A CellTox Green Cytotoxicity Assay to monitor cytotoxicity in HepG2 cells - 0 hour (AID 1224882). Further: nearly all actives have a fitted effect of over 35% in size. Summed up: (§3)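 First, HepG2 cells (600/well) mixed with reagent were plated; second, after 5 h at 37 C they received compounds via pintool; third, fluorescence was measured at 0 h through 40 h at 8 h intervals.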
Assay [4] can be described thus: A CellTox Green Cytotoxicity Assay to monitor cytotoxicity in HepG2 cells - 32 hour (AID 1224883). Further: nearly all actives have a fitted effect of over 50% in size. Further: potency means the concentration at half of the fitted maximal effect. Summed up:
as §3

Assay [5] is described as follows: qHTS RealTime-Glo MT Cell Viability Assay in HEK293 cells - 24 hour (AID 1224886). Further: nearly all actives have a fitted effect of over 50% in size. Further: potency means the concentration at half of the fitted maximal effect. Put shortly: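 HEK293 cells were seeded at 600 cells/well together with NanoLuc luciferase and cell-permeant prosubstrate, preincubated 5 h at 37 C/5% CO2, then given compound in DMSO by pintool. Luminescence from viable-cell prosubstrate reduction was read repeatedly over 40 h.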

Assay [6] in a line: qHTS RealTime-Glo MT Cell Viability Assay in HEK293 cells - 8 hour (AID 1224887). Further: nearly all actives have a fitted effect of over 50% in size. Further: potency means the concentration at half of the fitted maximal effect. Summed up: as §1
Assay [7] in a line: A CellTox Green Cytotoxicity Assay to monitor cytotoxicity in HEK293 cells - 16 hour (AID 1224888). Further: nearly all actives have a fitted effect of over 35% in size. Put shortly: as §2
Assay [8] in a line: qHTS RealTime-Glo MT Cell Viability Assay in HepG2 cells - 0 hour (AID 1224889). Further: nearly all actives have a fitted effect of over 50% in size. Further: potency means the concentration at half of the fitted maximal effect. Put shortly:
(§4)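 HepG2 cells were seeded at 600 cells/well together with NanoLuc luciferase and a cell-permeant prosubstrate, preincubated 5 h at 37 C/5% CO2, then pin-dosed with compounds in DMSO. Nonlytic luminescence from viable cells was read at each time point.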

The nature of assay [9]: A CellTox Green Cytotoxicity Assay to monitor cytotoxicity in HepG2 cells - 8 hour (AID 1224890). Further: nearly all actives have a fitted effect of over 45% in size. Put shortly:
as §3

A short description of assay [10]: qHTS assay to identify small molecule antagonists of the estrogen receptor alpha (ER-alpha) signaling pathway using the BG1 cell line in the presence of 0.1 nM 17-beta-estradiol - cell viability counter screen (AID 1259241). Further: nearly all actives have a fitted effect of over 40% in size. Put shortly:
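Cytotoxicity counter-screen: live-cell protease activity measured by fluorescence (30 min reagent step) in the same wells. Cells were VM7Luc4E2 with endogenous ER-alpha and ERE-driven luciferase, treated 22 hr at 37C alongside 0.1 nM 17beta-estradiol final.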

Assay [11] in a line: qHTS assay to identify small molecule antagonists of the androgen receptor (AR) signaling pathway using the MDA cell line in the presence of 0.5 nM R1881 - cell viability counter screen (AID 1259242). Further: nearly all actives have a fitted effect of over 45% in size. Put shortly: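 qHTS format. MDA-kb2 (MMTV-luc, AR/GR responsive) + cpd + 0.5 nM R1881 final, 16 hr 37C/0% CO2 → CellTiter-Fluor 30 min → fluorescence intensity.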
Assay [12] in a line: qHTS assay to identify small molecule phospholipidosis (PLD) inducers (AID 1259344; active means well fitted curve in the direction sought with a large enough effect; an effect the other way counts as inactive or inconclusive). Summed up:
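Image-based: LipidTOX Red pit count/intensity per well and per cell; HepG2, 24 h compound at 37 C, PFA fixation, Hoechst counterstain.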

A short description of assay [13]: qHTS assay to identify small molecule HDAC inhibitors (AID 1259364).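 Further: wild-type HCT-116 cells with endogenous class I/II HDAC activity; top concentration of the series differs between compounds; nearly all actives have a fitted effect of over 45% in size.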 Summed up: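 Quantitative high-throughput format: overnight-seeded HCT-116 cells got compounds for 2 hr at 37C; HDAC-Glo I/II reagent added, 30 min RT, luminescence measured.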
Assay [14] is described as follows: qHTS assay to identify small molecule HDAC inhibitors - cell viability counter screen (AID 1259365). Summed up:
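CellTiter-Glo luminescence (30 min, room temperature) reported viability after a 2 h compound exposure at 37 C. Cells: wild-type HCT-116, 1,500 per well, seeded the night before.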

The nature of assay [15]: qHTS assay to identify small molecule agonists of the sonic hedgehog signaling (Shh) pathway - cell viability counter screen (AID 1259366). Further: nearly all actives have a fitted effect of over 50% in size. Put shortly: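 Cytotoxicity counter screen: CellTiter-Fluor reagent added after 23 h compound exposure, then 1 h at 37C and fluorescence read. Cells were 3T3 Gli1-Luc, seeded 2,000 per well and dosed 4 h post-plating.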
Assay [16] is described as follows: qHTS assay to identify small molecule antagonists of the sonic hedgehog signaling (Shh) pathway - cell viability counter screen (AID 1259367). Further: nearly all actives have a fitted effect of over 55% in size. Further: potency means the concentration at half of the fitted maximal effect. Put shortly:
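Tox21 library chemicals were tested on a Gli1-Luc NIH/3T3 clone (2,000 cells/well) stimulated by conditioned medium; viability was quantified as fluorescence from CellTiter-Fluor reagent added at 23 hr.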

In assay [17] the target is Estrogen receptor (Homo sapiens) (UniProt P03372). Description: qHTS assay to identify small molecule antagonists of the estrogen receptor alpha (ER-alpha) signaling pathway using the BG1 cell line in the presence of 0.1 nM 17-beta-estradiol (AID 1259244). Further: nearly all actives have a fitted effect of over 50% in size. Summed up: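 Reporter is a stably transfected luciferase under four estrogen responsive elements in VM7Luc4E2 cells expressing native full-length ER-alpha; inhibition of 0.1 nM (final) 17beta-estradiol-driven signal over 22 h is read by luminescence.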
Sequence of Estrogen receptor (Homo sapiens) (P03372 whole entry, looked up): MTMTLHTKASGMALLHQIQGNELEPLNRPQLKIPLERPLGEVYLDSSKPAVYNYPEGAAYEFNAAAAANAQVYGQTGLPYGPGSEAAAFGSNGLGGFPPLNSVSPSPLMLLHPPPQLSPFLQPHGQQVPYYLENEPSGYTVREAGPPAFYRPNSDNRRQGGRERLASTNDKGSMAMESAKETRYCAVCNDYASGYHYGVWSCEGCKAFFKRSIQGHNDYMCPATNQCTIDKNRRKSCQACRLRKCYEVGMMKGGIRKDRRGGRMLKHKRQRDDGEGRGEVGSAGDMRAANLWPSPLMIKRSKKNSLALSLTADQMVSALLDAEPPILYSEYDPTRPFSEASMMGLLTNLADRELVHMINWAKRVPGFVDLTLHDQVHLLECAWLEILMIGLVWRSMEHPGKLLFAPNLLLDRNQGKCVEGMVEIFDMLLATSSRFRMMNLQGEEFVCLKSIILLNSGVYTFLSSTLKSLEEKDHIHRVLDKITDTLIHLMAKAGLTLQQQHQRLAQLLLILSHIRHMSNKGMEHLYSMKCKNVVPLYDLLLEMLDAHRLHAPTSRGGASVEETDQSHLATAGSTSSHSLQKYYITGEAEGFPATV

Assay [18] in a line: qHTS RealTime-Glo MT Cell Viability Assay in HepG2 cells - 16 hour (AID 1224885). Further: nearly all actives have a fitted effect of over 50% in size. Put shortly: as §4

SMILES strings stand for the structures. Values joined by “and” are separate entries in the source; they are usually repeats but may differ in a detail not shown here. Identical values can stand only once. Inconclusive results are not listed. Active and inactive are the calls of the source. Unless noted, the call rests on the fitted dose curve; in most records, active means well fitted curve in the direction sought with a large enough effect in the repeat runs; inconclusive means weak or mixed curves; inactive means no such curve, though single readings can be large; an effect the other way counts as inactive or inconclusive.

In the case of `CC(C)n1c(/C=C/[C@@H](O)C[C@@H](O)CC(=O)O)c(-c2ccc(F)cc2)c2ccccc21`, the Potency entry in [1], in [2], in assay [3], in [5], in assay [6] and in assay [7] was “inactive” in each case. Moreover, the Potency result in assay [8], in assay [9], in [10], in [11], in assay [13] and in [15] was “inactive” throughout. The Potency entry in assay [16] was “inactive”. Moreover, in assay [4], the Potency is 4.36 µM (active) and 9.52 µM (active). In addition, the call in assay [12] and in assay [14] was inactive.

In the case of `Cn1c([N+](=O)[O-])cnc1COC(N)=O`, the Potency result in assay [1], in assay [2], in assay [3], in [4], in assay [5] and in [6] was “inactive” throughout. Moreover, the Potency result in assay [7], in assay [8], in [9], in assay [10], in assay [11] and in assay [17] was “inactive” each time. Further, the Potency entry in [13], in assay [15] and in assay [16] was “inactive” in each case. For the same compound, the compound was called inactive in [12] and in [14].

Regarding `CC(=O)[C@@]1(O)CC[C@H]2[C@@H]3CCC4=CC(=O)CC[C@]4(C)[C@H]3CC[C@@]21C`, the Potency result in [1], in [2], in assay [3], in assay [4], in assay [18] and in assay [5] was “inactive” in each case. Also, the Potency entry in assay [6], in assay [7], in assay [9], in assay [10], in assay [11] and in assay [13] was “inactive” throughout. Besides, the Potency result in assay [15] and in assay [16] was “inactive” each time. The Potency in [8] was 6.16 µM (active) and 8.49 µM (active). In addition, the outcome in [12] and in assay [14] was inactive.

Take `Clc1cc(Cl)c(Cl)cc1Cl`: the Potency result in assay [1], in [2], in [3], in assay [4], in assay [18] and in assay [5] was “inactive” throughout. The Potency result in assay [6], in assay [7], in [8], in assay [9], in [10] and in assay [11] was “inactive” throughout. In addition, the Potency result in [17], in assay [13], in assay [15] and in [16] was “inactive” throughout. Also, in assay [14], the outcome was inactive.

In the case of `CCCCCCCCCCC=CC1CC(=O)OC1=O` (stereo not given), the Potency entry in assay [1], in [2], in assay [3], in [4], in assay [18] and in assay [5] was “inactive” throughout. Also, the Potency entry in assay [6], in assay [7], in assay [8], in assay [9], in assay [10] and in assay [11] was “inactive” each time. The Potency entry in assay [13], in assay [15] and in assay [16] was “inactive” in each case. Moreover, the result in [14] was inactive.

In the case of `COC(=O)Nc1nc2ccc(Sc3ccccc3)cc2[nH]1`, the Potency entry in assay [1], in assay [2], in assay [3], in [7], in assay [8] and in [9] was “inactive” each time. Moreover, the Potency result in [10], in [11], in [13] and in [15] was “inactive” throughout. Besides, the Potency in assay [4] was 2.19 µM (active) and 952 nM (active); in [5], 871 nM (active) and 952 nM (active); in [6], 1.74 µM (active) and 2.13 µM (active); in [16], 8.63 µM (active). Also, the compound was called inactive in [12] and in assay [14].

With `O=C(O)c1ccc([N+](=O)[O-])cc1`, the Potency entry in assay [1], in assay [2], in assay [3], in assay [4], in [18] and in assay [5] was “inactive” each time. Besides, the Potency entry in [6], in [7], in assay [8], in assay [9], in assay [10] and in assay [11] was “inactive” in each case. The Potency entry in assay [13], in assay [15] and in [16] was “inactive” throughout. The compound was called inactive in assay [14].
